In PubChem BioAssay AID1159580 (chemical genetic matrix, 2015):
Several values for one entry are separate records, joined by “and”; a condition that tells them apart may be missing. Equal values may be shown once. In all, about 5,500 compounds went through this assay and about 2,000 (36%) were called active. Inconclusive results (about 18%) are left out. No stated cut-off is given here; in the data, active means normalized growth mostly below about 0.91 (no sharp cut-off); inconclusive means no clear call, values can overlap the other calls; inactive means mostly above about 0.92. The list shows a part of the results.

Experiment: chemical genetic growth profiling, strain panel (AID 1159580);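 further: tested at 20 µM; growth read once vehicle control cultures reached saturation at 30 °C; 1 = growth at the plate median or of vehicle wells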
Conditions: growth OD

Measured: normalized growth

CC(=O)O[C@@H]1CC2C(C)(C)C(=O)C=C[C@]2(C)C2CC[C@]3(C)C(=CC(=O)O[C@H]3c3ccoc3)[C@@]21C (stereo partly drawn)
inactive: S. cerevisiae deletion strains, locus YAL013W, strain DEP1, stronger effect = lower value 0.996 | S. cerevisiae deletion strains, locus YAL021C, strain ccr4, stronger effect = lower value 1.01 | S. cerevisiae deletion strains, locus YAL026C, strain drs2, stronger effect = lower value 1.01 | S. cerevisiae deletion strains, locus YAL030W, strain snc1, stronger effect = lower value 1 | S. cerevisiae deletion strains, locus YBL061C, strain skt5, stronger effect = lower value 1.03 | S. cerevisiae deletion strains, locus YBR009C, strain hhf1, stronger effect = lower value 1.01 | S. cerevisiae deletion strains, locus YBR021W, strain FUR4, stronger effect = lower value 0.988 | S. cerevisiae deletion strains, locus YBR023C, strain chs3, stronger effect = lower value 1 | S. cerevisiae deletion strains, locus YBR171W, strain sec66, stronger effect = lower value 1.01 | S. cerevisiae deletion strains, locus YBR229C, strain ROT2, stronger effect = lower value 0.941 | S. cerevisiae deletion strains, locus YBR231C, strain swc5, stronger effect = lower value 0.998 | S. cerevisiae deletion strains, locus YBR279W, strain paf1, stronger effect = lower value 1.01 | S. cerevisiae deletion strains, locus YCL011C, strain gbp2, stronger effect = lower value 0.993 | S. cerevisiae deletion strains, locus YCL016C, strain dcc1, stronger effect = lower value 1.01 | S. cerevisiae deletion strains, locus YCL029C, strain bik1, stronger effect = lower value 0.977 | S. cerevisiae deletion strains, locus YCL069W, strain vba3, stronger effect = lower value 1 | S. cerevisiae deletion strains, locus YCR088W, strain abp1, stronger effect = lower value 1.01 | S. cerevisiae deletion strains, locus YDL005C, strain med2, stronger effect = lower value 0.995 | S. cerevisiae deletion strains, locus YDL035C, strain GPR1, stronger effect = lower value 0.964 | S. cerevisiae deletion strains, locus YDL040C, strain nat1, stronger effect = lower value 1 | S. cerevisiae deletion strains, locus YDL074C, strain BRE1, stronger effect = lower value 0.979 | S. cerevisiae deletion strains, locus YDL101C, strain DUN1, stronger effect = lower value 1 | S. cerevisiae deletion strains, locus YDL185W, strain tfp1, stronger effect = lower value 0.959 | S. cerevisiae deletion strains, locus YDL192W, strain arf1, stronger effect = lower value 0.978 | S. cerevisiae deletion strains, locus YDR001C, strain nth1, stronger effect = lower value 1.01 | S. cerevisiae deletion strains, locus YDR069C, strain doa4, stronger effect = lower value 1.02 | S. cerevisiae deletion strains, locus YDR101C, strain arx1, stronger effect = lower value 0.956 | S. cerevisiae deletion strains, locus YDR137W, strain rgp1, stronger effect = lower value 1.05 | S. cerevisiae deletion strains, locus YDR159W, strain sac3, stronger effect = lower value 1.01 | S. cerevisiae deletion strains, locus YDR162C, strain NBP2, stronger effect = lower value 0.988 | S. cerevisiae deletion strains, locus YDR195W, strain ref2 0.968 | S. cerevisiae deletion strains, locus YDR297W, strain sur2, stronger effect = lower value 0.992 | S. cerevisiae deletion strains, locus YDR318W, strain mcm21, stronger effect = lower value 0.983 | S. cerevisiae deletion strains, locus YDR334W, strain swr1, stronger effect = lower value 1.01 | S. cerevisiae deletion strains, locus YDR335W, strain msn5, stronger effect = lower value 1.01 | S. cerevisiae deletion strains, locus YDR388W, stronger effect = lower value 0.983 | S. cerevisiae deletion strains, locus YDR392W, strain spt3, stronger effect = lower value 1.01 | S. cerevisiae deletion strains, locus YDR502C, strain sam2, stronger effect = lower value 1.02 | S. cerevisiae deletion strains, locus YEL003W, strain gim4, stronger effect = lower value 1.01 | S. cerevisiae deletion strains, locus YEL037C, strain rad23, stronger effect = lower value 1 | S. cerevisiae deletion strains, locus YEL061C, strain CIN8 (second series), stronger effect = lower value 1.01 | S. cerevisiae deletion strains, locus YER015W, strain faa2, stronger effect = lower value 1.01 | S. cerevisiae deletion strains, locus YER016W, strain bim1, stronger effect = lower value 1.01 | S. cerevisiae deletion strains, locus YER110C, stronger effect = lower value 0.966 | S. cerevisiae deletion strains, locus YER111C, strain swi4, stronger effect = lower value 1.01 | S. cerevisiae deletion strains, locus YER155C, strain BEM2 (second series), stronger effect = lower value 1 | S. cerevisiae deletion strains, locus YER155C, strain BEM2, stronger effect = lower value 0.989 | S. cerevisiae deletion strains, locus YER167W, strain BCK2, stronger effect = lower value 0.975 | S. cerevisiae deletion strains, locus YFR010W, strain ubp6, stronger effect = lower value 1.01 | S. cerevisiae deletion strains, locus YGL078C, strain dbp3, stronger effect = lower value 1.02 | S. cerevisiae deletion strains, locus YGL086W, strain mad1, stronger effect = lower value 0.992 | S. cerevisiae deletion strains, locus YGL167C, strain pmr1, stronger effect = lower value 1 | S. cerevisiae deletion strains, locus YGL173C, strain kem1, stronger effect = lower value 1 | S. cerevisiae deletion strains, locus YGL227W, strain vid30, stronger effect = lower value 1.01 | S. cerevisiae deletion strains, locus YGL240W, strain doc1, stronger effect = lower value 1 | S. cerevisiae deletion strains, locus YGL248W, strain PDE1, stronger effect = lower value 1.01 | S. cerevisiae deletion strains, locus YGL253W, strain hxk2, stronger effect = lower value 0.998 | S. cerevisiae deletion strains, locus YGR135W, strain pre9, stronger effect = lower value 1.1 | S. cerevisiae deletion strains, locus YGR252W, strain gcn5, stronger effect = lower value 1.04 | S. cerevisiae deletion strains, locus YHR013C, strain ard1, stronger effect = lower value 0.988 | S. cerevisiae deletion strains, locus YHR027C, strain rpn1, stronger effect = lower value 0.993 | S. cerevisiae deletion strains, locus YHR030C, strain SLT2, stronger effect = lower value 1.02 | S. cerevisiae deletion strains, locus YHR079C, strain IRE1 (second series), stronger effect = lower value 0.982 | S. cerevisiae deletion strains, locus YHR079C, strain IRE1, stronger effect = lower value 0.997 | S. cerevisiae deletion strains, locus YHR094C, strain hxt1, stronger effect = lower value 0.969 | S. cerevisiae deletion strains, locus YHR129C, strain ARP1, stronger effect = lower value 0.993 | S. cerevisiae deletion strains, locus YHR142W, strain chs7, stronger effect = lower value 1.04 | S. cerevisiae deletion strains, locus YHR200W, strain rpn10, stronger effect = lower value 0.994 | S. cerevisiae deletion strains, locus YIL066C, strain RNR3, stronger effect = lower value 0.956 | S. cerevisiae deletion strains, locus YIL073C, strain SPO22, stronger effect = lower value 0.989 | S. cerevisiae deletion strains, locus YIL125W, strain kgd1, stronger effect = lower value 0.981 | S. cerevisiae deletion strains, locus YIR030C, strain dcg1, stronger effect = lower value 0.987 | S. cerevisiae deletion strains, locus YJL092W, strain hpr5, stronger effect = lower value 1 | S. cerevisiae deletion strains, locus YJL095W, strain BCK1 (second series), stronger effect = lower value 0.999 | S. cerevisiae deletion strains, locus YJL095W, strain BCK1, stronger effect = lower value 1.06 and 1.03 | S. cerevisiae deletion strains, locus YJL115W, strain asf1, stronger effect = lower value 1 | S. cerevisiae deletion strains, locus YJL129C, strain trk1, stronger effect = lower value 1.02 | S. cerevisiae deletion strains, locus YJL134W, strain LCB3, stronger effect = lower value 0.97 | S. cerevisiae deletion strains, locus YJL154C, strain vps35, stronger effect = lower value 1 | S. cerevisiae deletion strains, locus YJL164C, strain tpk1, stronger effect = lower value 1 | S. cerevisiae deletion strains, locus YJL166W, strain qcr8, stronger effect = lower value 1 | S. cerevisiae deletion strains, locus YJL168C, strain set2, stronger effect = lower value 0.995 | S. cerevisiae deletion strains, locus YJL187C, strain SWE1 (second series), stronger effect = lower value 1.03 | S. cerevisiae deletion strains, locus YJR066W, strain TOR1, stronger effect = lower value 0.96 | S. cerevisiae deletion strains, locus YKL009W, strain mrt4, stronger effect = lower value 0.986 | S. cerevisiae deletion strains, locus YKL068W, stronger effect = lower value 0.992 | S. cerevisiae deletion strains, locus YKL085W, strain MDH1 (second series), stronger effect = lower value 0.996 | S. cerevisiae deletion strains, locus YKL085W, strain MDH1, stronger effect = lower value 0.996 | S. cerevisiae deletion strains, locus YKL160W, strain elf1, stronger effect = lower value 1.01 | S. cerevisiae deletion strains, locus YKR001C, strain vps1, stronger effect = lower value 0.985 | S. cerevisiae deletion strains, locus YKR026C, strain gcn3, stronger effect = lower value 1.01 | S. cerevisiae deletion strains, locus YKR091W, strain srl3, stronger effect = lower value 1 | S. cerevisiae deletion strains, locus YLL001W, strain dnm1, stronger effect = lower value 1.01 | S. cerevisiae deletion strains, locus YLL026W, stronger effect = lower value 1.02 | S. cerevisiae deletion strains, locus YLL041C, strain sdh2, stronger effect = lower value 1.02 | S. cerevisiae deletion strains, locus YLR027C, strain aat2, stronger effect = lower value 1.01 | S. cerevisiae deletion strains, locus YLR039C, strain RIC1, stronger effect = lower value 0.971 | S. cerevisiae deletion strains, locus YLR058C, strain SHM2, stronger effect = lower value 0.981 | S. cerevisiae deletion strains, locus YLR102C, strain apc9, stronger effect = lower value 0.974 | S. cerevisiae deletion strains, locus YLR113W, strain HOG1, stronger effect = lower value 0.962 | S. cerevisiae deletion strains, locus YLR221C, strain rsa3, stronger effect = lower value 1 | S. cerevisiae deletion strains, locus YLR258W, strain gsy2, stronger effect = lower value 1 | S. cerevisiae deletion strains, locus YLR262C, strain YPT6 (second series), stronger effect = lower value 1.01 | S. cerevisiae deletion strains, locus YLR268W, strain sec22, stronger effect = lower value 0.964 | S. cerevisiae deletion strains, locus YLR320W, strain mms22, stronger effect = lower value 1.01 | S. cerevisiae deletion strains, locus YLR342W, strain FKS1 (second series), stronger effect = lower value 1 | S. cerevisiae deletion strains, locus YLR342W, strain FKS1, stronger effect = lower value 0.999 | S. cerevisiae deletion strains, locus YLR357W, strain rsc2, stronger effect = lower value 1.03 | S. cerevisiae deletion strains, locus YLR370C, strain arc18, stronger effect = lower value 1.02 | S. cerevisiae deletion strains, locus YLR371W, strain rom2, stronger effect = lower value 0.967 | S. cerevisiae deletion strains, locus YLR384C, strain iki3, stronger effect = lower value 1.02 | S. cerevisiae deletion strains, locus YLR418C, strain cdc73, stronger effect = lower value 1.04 | S. cerevisiae deletion strains, locus YML016C, strain PPZ1, stronger effect = lower value 0.973 | S. cerevisiae deletion strains, locus YML032C, strain rad52, stronger effect = lower value 0.966 | S. cerevisiae deletion strains, locus YML120C, strain ndi1, stronger effect = lower value 0.993 | S. cerevisiae deletion strains, locus YML124C, strain tub3, stronger effect = lower value 0.989 | S. cerevisiae deletion strains, locus YMR058W, strain fet3, stronger effect = lower value 1 | S. cerevisiae deletion strains, locus YMR078C, strain ctf18, stronger effect = lower value 0.983 | S. cerevisiae deletion strains, locus YMR125W, strain sto1, stronger effect = lower value 0.999 | S. cerevisiae deletion strains, locus YMR129W, stronger effect = lower value 1 | S. cerevisiae deletion strains, locus YMR205C, strain PFK2, stronger effect = lower value 1 | S. cerevisiae deletion strains, locus YMR223W, strain ubp8, stronger effect = lower value 1.01 | S. cerevisiae deletion strains, locus YMR231W, strain pep5, stronger effect = lower value 1.01 | S. cerevisiae deletion strains, locus YMR307W, strain GAS1, stronger effect = lower value 0.896 | S. cerevisiae deletion strains, locus YNL067W, strain RPL9B, stronger effect = lower value 1.04 | S. cerevisiae deletion strains, locus YNL071W, strain lat1, stronger effect = lower value 1.01 | S. cerevisiae deletion strains, locus YNL153C, strain GIM3, stronger effect = lower value 1.02 | S. cerevisiae deletion strains, locus YNL183C, strain NPR1, stronger effect = lower value 0.993 | S. cerevisiae deletion strains, locus YNL209W, strain ssb2, stronger effect = lower value 0.991 | S. cerevisiae deletion strains, locus YNL233W, strain BNI4, stronger effect = lower value 1.02 | S. cerevisiae deletion strains, locus YNL248C, strain rpa49, stronger effect = lower value 1.02 | S. cerevisiae deletion strains, locus YNL250W, strain rad50, stronger effect = lower value 0.994 | S. cerevisiae deletion strains, locus YNL271C, strain bni1, stronger effect = lower value 0.988 | S. cerevisiae deletion strains, locus YNL298W, strain CLA4, stronger effect = lower value 0.963 | S. cerevisiae deletion strains, locus YNL307C, strain MCK1, stronger effect = lower value 0.991 | S. cerevisiae deletion strains, locus YNL322C, strain KRE1 (second series), stronger effect = lower value 1 | S. cerevisiae deletion strains, locus YNR049C, strain mso1, stronger effect = lower value 1.02 | S. cerevisiae deletion strains, locus YNR052C, strain pop2, stronger effect = lower value 1.02 | S. cerevisiae deletion strains, locus YOL006C, strain TOP1, stronger effect = lower value 0.97 | S. cerevisiae deletion strains, locus YOL012C, strain htz1 0.746 | S. cerevisiae deletion strains, locus YOL147C, strain pex11, stronger effect = lower value 0.982 | S. cerevisiae deletion strains, locus YOR001W, strain rrp6, stronger effect = lower value 1.01 | S. cerevisiae deletion strains, locus YOR061W, strain CKA2, stronger effect = lower value 0.948 | S. cerevisiae deletion strains, locus YOR069W, strain VPS5, stronger effect = lower value 0.992 | S. cerevisiae deletion strains, locus YOR070C, strain gyp1, stronger effect = lower value 1.02 | S. cerevisiae deletion strains, locus YOR080W, strain dia2, stronger effect = lower value 0.995 | S. cerevisiae deletion strains, locus YOR083W, strain WHI5, stronger effect = lower value 1 | S. cerevisiae deletion strains, locus YOR106W, strain vam3, stronger effect = lower value 1.01 | S. cerevisiae deletion strains, locus YOR136W, strain idh2, stronger effect = lower value 0.986 | S. cerevisiae deletion strains, locus YOR144C, strain elg1, stronger effect = lower value 0.979 | S. cerevisiae deletion strains, locus YOR184W, strain ser1, stronger effect = lower value 0.935 | S. cerevisiae deletion strains, locus YOR231W, strain MKK1, stronger effect = lower value 1.03 | S. cerevisiae deletion strains, locus YOR265W, strain rbl2, stronger effect = lower value 1.03 | S. cerevisiae deletion strains, locus YOR270C, strain vph1, stronger effect = lower value 1.07 | S. cerevisiae deletion strains, locus YOR290C, strain snf2, stronger effect = lower value 0.996 | S. cerevisiae deletion strains, locus YOR316C, strain cot1, stronger effect = lower value 0.981 | S. cerevisiae deletion strains, locus YPL051W, strain arl3, stronger effect = lower value 1.01 | S. cerevisiae deletion strains, locus YPL078C, strain atp4, stronger effect = lower value 1 | S. cerevisiae deletion strains, locus YPL106C, strain sse1, stronger effect = lower value 0.986 | S. cerevisiae deletion strains, locus YPL240C, strain hsp82, stronger effect = lower value 1 | S. cerevisiae deletion strains, locus YPL241C, strain CIN2, stronger effect = lower value 0.981 | S. cerevisiae deletion strains, locus YPL256C, strain CLN2, stronger effect = lower value 1 | S. cerevisiae deletion strains, locus YPR119W, strain clb2, stronger effect = lower value 0.988 | S. cerevisiae deletion strains, locus YPR141C, strain kar3, stronger effect = lower value 0.992 | S. cerevisiae deletion strains, locus YPR163C, strain tif3, stronger effect = lower value 0.971 | S. cerevisiae deletion strains, locus YPR167C, strain met16, stronger effect = lower value 0.997 | S. cerevisiae deletion strains, strain wtn01, stronger effect = lower value 0.961 | S. cerevisiae strains, strain wild type, stronger effect = lower value 0.97
